The values that follow come from PubChem BioAssay AID720706 (Broad Institute, 2013).

Hit rate of the full screen: of about 350,000 compounds, about 5,500 (1.6%) were called active.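 How the source made its calls: active means significant combined selectivity score with lowered wild-type GFP, culture density cut under 30%, mutant RFP and density less affected; inactive means any of these conditions unmet.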 For the sample, actives were picked, then their nearest neighbours and some compounds at random.

This experiment can be described thus: reduced GFP signal of wild-type E. coli, primary screen, bacterial rRNA inhibitor project, GFP/RFP fluorescence, OD600, single point (AID 720706). The note with it: E. coli WT GFP vs humanized-ribosome RFP mutants, 24 h; GFP signal change (wild-type ribosome): stronger effect = lower value, DMSO median 0, no signal -100; OD600 change: measured here: OD600 growth, DMSO median 0, no signal -100; RFP signal change: measured here: RFP humanized mutant strains, DMSO median 0, no signal -100, concentration not given here.
For the molecule `O=C(CSc1nc2ccccc2[nH]1)N/N=C/C=C\c1ccccc1[N+](=O)[O-]`, the GFP signal change (wild-type ribosome) was -28.1% (active), the OD600 change was 3.26% and the RFP signal change was 1.21%.

Consider `C=CCc1c(C)nc2cc(-c3ccccc3)[nH]n2c1=O`, for which the GFP signal change (wild-type ribosome) was -6.23% (inactive), the OD600 change is -4.26% and the RFP signal change was -2.25%.

For `Cc1onc(-c2c(F)cccc2Cl)c1C(=O)Nc1cccc(S(=O)(=O)N2CCCCC2)c1`, the GFP signal change (wild-type ribosome) is -6.88% (inactive), the OD600 change is -20.2% and the RFP signal change was -1.93%.

For `CC1CCCCC12NC(=O)N(CC(=O)OCc1c(F)cccc1Cl)C2=O` (stereo not drawn), the GFP signal change (wild-type ribosome) is -24.1% (active), the OD600 change is -16.3% and the RFP signal change was found to be 0.314%.

With `Cc1ccnc(NC(=O)CNC(=O)c2ccccc2)c1`, the GFP signal change (wild-type ribosome) is 0.565% (inactive), the OD600 change was 1.47% and the RFP signal change is 0.604%.

On to `COc1ccc(CNC(=O)C2CCN(C(=O)c3ccco3)CC2)cc1`, for which the GFP signal change (wild-type ribosome) is -1.02% (inactive), the OD600 change was 2.41% and the RFP signal change is 0.192%.

Turning to `CN[C@H]1C[C@H]2c3[nH]c4c(-c5ccccc5)cccc4c3CCN2C(=O)[C@H]1[C@H](C)O`, the GFP signal change (wild-type ribosome) is -35.6% (inactive), the OD600 change was found to be -70.1% and the RFP signal change came out at -2.51%.

With `CN(O)C(=S)c1ccccc1`, the GFP signal change (wild-type ribosome) was -58% (inactive), the OD600 change is -75.2% and the RFP signal change was -15%.

`Cc1ccc(C(=O)C[n+]2cc(-c3ccccc3)n3c2CCCCC3)cc1`: the GFP signal change (wild-type ribosome) was -44.5% (inactive), the OD600 change was -43.4% and the RFP signal change was 50.7%.

In the case of `Cc1noc(C)c1S(=O)(=O)N(C)C[C@H]1OCCCC[C@H](C)Oc2ccc(NC(=O)c3ccccc3)cc2C(=O)N([C@@H](C)CO)C[C@H]1C`, the GFP signal change (wild-type ribosome) was -1% (inactive), the OD600 change is -0.308% and the RFP signal change is 2.4%.

As for `O=C(COc1ccc(Cl)cc1)NC(=S)Nc1ccccc1N1CCOCC1`, the GFP signal change (wild-type ribosome) is -9.68% (inactive), the OD600 change is -9.44% and the RFP signal change is -2.65%.

For `Cc1ccc(S(=O)(=O)Nc2ccc3c(c2)C(=O)N([C@@H](C)CO)C[C@H](C)[C@@H](CN(C)S(=O)(=O)c2ccc(C)cc2)O3)cc1`, the GFP signal change (wild-type ribosome) was 0.928% (inactive), the OD600 change was determined as 0.52% and the RFP signal change was 1.47%.

Consider `COc1ccc(OC)c(-c2csc(NC(=O)COC(=O)C3CC3)n2)c1`, for which the GFP signal change (wild-type ribosome) was -18% (active), the OD600 change was -4.55% and the RFP signal change was 5.3%.

Take `CCC(=O)N1CC(=O)N2[C@@H](CO)[C@H](c3ccc(C#CC4CCCC4)cc3)[C@@H]2C1`: the GFP signal change (wild-type ribosome) was 1.66% (inactive), the OD600 change was -3.78% and the RFP signal change was found to be -1.59%.

As to `C[C@H](CO)N1C[C@H](C)[C@H](CN(C)C(=O)C2CC2)Oc2ncc(C#Cc3ccccc3)cc2C1=O`, the GFP signal change (wild-type ribosome) is -0.859% (inactive), the OD600 change is 2.9% and the RFP signal change was -0.79%.

In the case of `C[C@@H]1CCCCO[C@H](CN(C)Cc2ccc(C(=O)Nc3ccccc3N)cc2)[C@H](C)CN([C@H](C)CO)C(=O)c2cc(N(C)C)ccc2O1`, the GFP signal change (wild-type ribosome) was 4.58% (inactive), the OD600 change was 1.72% and the RFP signal change is 2.24%.

In the case of `Cc1ccc(SC(C)C(=O)NCc2ccc(F)cc2)cc1` (stereo not drawn), the GFP signal change (wild-type ribosome) was 7.25% (inactive), the OD600 change was 3.19% and the RFP signal change was -0.85%.

For `CC(=O)Nc1ccc(C=Cc2ccc([N+](=O)[O-])cc2)cc1`, the GFP signal change (wild-type ribosome) was 2.45% (inactive), the OD600 change came out at 3.79% and the RFP signal change was -1.71%.

`CC(C)NC(=O)N(C)C[C@H]1Oc2cc(-c3cncnc3)ccc2S(=O)(=O)N([C@@H](C)CO)C[C@H]1C`: the GFP signal change (wild-type ribosome) is 3.27% (inactive), the OD600 change was 3.02% and the RFP signal change was determined as -2.21%.

Consider `C/C=C/c1cccc(-c2nc(C(=O)NCCN3CCCC3)cc3c2[C@@H](CCO)N([S@](=O)C(C)(C)C)C3)c1`, for which the GFP signal change (wild-type ribosome) was 6.3% (inactive), the OD600 change was -2.18% and the RFP signal change was -0.457%.

On to `Cc1noc(C)c1S(=O)(=O)Nc1ccc2c(c1)C(=O)N([C@@H](C)CO)C[C@@H](C)[C@@H](CN(C)S(=O)(=O)c1ccccc1)OCCCC[C@H](C)O2`, for which the GFP signal change (wild-type ribosome) is -1.55% (inactive), the OD600 change was -7.72% and the RFP signal change was determined as -2%.

On to `CN(C)c1ccc(/C=C/C(=O)c2ccc(O)cc2)cc1[N+](=O)[O-]`, for which the GFP signal change (wild-type ribosome) is -22.5% (active), the OD600 change was -13.8% and the RFP signal change stood at 5.33%.

Consider `COc1ccccc1N1CCN(/N=C/c2ccc(O)cc2O)CC1`, for which the GFP signal change (wild-type ribosome) was 2.04% (inactive), the OD600 change was 0.96% and the RFP signal change is -2.29%.

As for `C[C@H](CO)N1C[C@H](C)[C@H](CN(C)C(=O)C2CC2)OCc2ccccc2-c2ccccc2C1=O`, the GFP signal change (wild-type ribosome) is 3.14% (inactive), the OD600 change was 2.12% and the RFP signal change amounted to -2.73%.

With `Cc1cccc(CNS(=O)(=O)c2ccc(-c3cnc(C4CC4)o3)cc2)c1`, the GFP signal change (wild-type ribosome) is -28.7% (active), the OD600 change is -23% and the RFP signal change amounted to -6.22%.

Turning to `Cc1ccc(CNC(=O)c2cc(-c3ccccc3C)n(CC3CC(c4cccc([N+](=O)[O-])c4)=NO3)n2)cc1` (stereo not drawn), the GFP signal change (wild-type ribosome) is 6.99% (inactive), the OD600 change is 10.7% and the RFP signal change was -2.49%.

As for `COCCn1c(=O)[nH]c(=O)c2cc(C(=O)c3cc(OC)ccc3O)cnc21`, the GFP signal change (wild-type ribosome) is -0.725% (inactive), the OD600 change came to -0.37% and the RFP signal change was 12.8%.

In the case of `O=C(NCC[C@H]1CC[C@H](NC(=O)C2CC2)[C@@H](CO)O1)c1cc(Cl)cc(Cl)c1`, the GFP signal change (wild-type ribosome) was -1.63% (inactive), the OD600 change stood at -6.47% and the RFP signal change is -0.371%.

As for `CCOC(=O)c1sc(/N=C/C2=C(O)CC(C)(C)CC2=O)c(C(=O)OCC)c1C`, the GFP signal change (wild-type ribosome) is -22.9% (active), the OD600 change is -5.5% and the RFP signal change was found to be -2.5%.

As to `COc1ccc(Cn2c(-c3ccc(Cl)cc3)c[n+]3ccccc23)cc1`, the GFP signal change (wild-type ribosome) was -31.8% (active), the OD600 change is -12.7% and the RFP signal change is 10%.

Consider `CC(=O)O[C@]1(C(C)=O)CC[C@H]2[C@@H]3C=C(C)C4=CC(=O)CC[C@]4(C)[C@H]3CC[C@@]21C`, for which the GFP signal change (wild-type ribosome) was -55.8% (inactive), the OD600 change was -76.8% and the RFP signal change was -10.6%.
